Reference: the supplement of paper PMC7411054
Where a name gives a salt, the structure may show the parent alone.

Columns and labels:
Settings in all cases: treatment time: 24 h
A549-CANX-COX4 = assay: phenotypically active (imaging signature differs from DMSO and reproducible) at any of 0.3-9 uM (binary (1 = active, 0 = inactive)); higher = active
Outline: (§1)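 Cells from fifteen gene-edited reporter lines (A549, HepG2 and WPMY1) were treated for 24 h at 0.3, 1, 3 or 9 µM and imaged live, four wells per condition. Features were normalised per well to solvent control wells. A condition deviated if ≥3 of 4 wells passed the 95th percentile of control Euclidean distances and was reproducible if its median replicate Pearson correlation beat the 95th percentile of non-replicates; phenotypic activity needed both.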

A549-TP53BP1-CLTA = assay: as above
Outline: as §1

HepG2-ACTB-RAB5A = assay: as above
Outline: as §1

HepG2-CANX-COX4 = assay: as above
Outline: as §1

HepG2-GM130-SQSTM1 = assay: as above
Outline: as §1

HepG2-TP53BP1-CLTA = assay: as above
Outline: as §1

HepG2-TUBA1B-RELA [1] = assay: as above
Outline: as §1

WPMY1-ACTB-RAB5A = assay: as above
Outline: as §1

WPMY1-CANX-COX4 = assay: as above
Outline: as §1

WPMY1-GM130-SQSTM1 [2] = assay: as above
Outline: as §1

WPMY1-TP53BP1-CLTA = assay: as above
Outline: as §1

WPMY1-TUBA1B-RELA = assay: as above
Outline: as §1

HepG2-TUBA1B-RELA [3] = assay: lowest phenotypically active concentration; higher = less potent
Outline: as §1

A549-ACTB-RAB5A = assay: phenotypically active (imaging signature differs from DMSO and reproducible) at any of 0.3-9 uM (binary (1 = active, 0 = inactive)); higher = active
Outline: as §1

A549-GM130-SQSTM1 = assay: as above
Outline: as §1

A549-TUBA1B-RELA = assay: as above
Outline: as §1

WPMY1-GM130-SQSTM1 [4] = assay: lowest phenotypically active concentration; higher = less potent
Outline: as §1

OC(CCN1CCCCC1)(c1ccccc1)C1CCCCC1 (stereo not given) [trihexyphenidyl]
inactive: phenotypically active (A549-CANX-COX4) 0 | phenotypically active (A549-TP53BP1-CLTA) 0 | phenotypically active (HepG2-ACTB-RAB5A) 0 | phenotypically active (HepG2-CANX-COX4) 0 | phenotypically active (HepG2-GM130-SQSTM1) 0 | phenotypically active (HepG2-TP53BP1-CLTA) 0 | phenotypically active (HepG2-TUBA1B-RELA [1]) 0 | phenotypically active (WPMY1-ACTB-RAB5A) 0 | phenotypically active (WPMY1-CANX-COX4) 0 | phenotypically active (WPMY1-GM130-SQSTM1 [2]) 0 | phenotypically active (WPMY1-TP53BP1-CLTA) 0 | phenotypically active (WPMY1-TUBA1B-RELA) 0

COc1cc2nc(N3CCN(C(=O)c4ccco4)CC3)nc(N)c2cc1OC [prazosin]
active: phenotypically active (HepG2-CANX-COX4) 1 | phenotypically active (HepG2-TUBA1B-RELA [1]) 1
inactive: phenotypically active (A549-ACTB-RAB5A) 0 | phenotypically active (A549-CANX-COX4) 0 | phenotypically active (A549-GM130-SQSTM1) 0 | phenotypically active (A549-TUBA1B-RELA) 0 | phenotypically active (HepG2-ACTB-RAB5A) 0 | phenotypically active (HepG2-GM130-SQSTM1) 0 | phenotypically active (WPMY1-ACTB-RAB5A) 0 | phenotypically active (WPMY1-CANX-COX4) 0 | phenotypically active (WPMY1-GM130-SQSTM1 [2]) 0 | phenotypically active (WPMY1-TUBA1B-RELA) 0
9 µM: lowest phenotypically active concentration (HepG2-TUBA1B-RELA [3])

COc1ccc2c3c(c(=O)n(C)c2c1OC)C=CC(C)(C)O3 [Veprisine]
inactive: phenotypically active (A549-ACTB-RAB5A) 0 | phenotypically active (A549-CANX-COX4) 0 | phenotypically active (A549-GM130-SQSTM1) 0 | phenotypically active (A549-TP53BP1-CLTA) 0 | phenotypically active (A549-TUBA1B-RELA) 0 | phenotypically active (HepG2-ACTB-RAB5A) 0 | phenotypically active (HepG2-CANX-COX4) 0 | phenotypically active (HepG2-GM130-SQSTM1) 0 | phenotypically active (HepG2-TP53BP1-CLTA) 0 | phenotypically active (HepG2-TUBA1B-RELA [1]) 0 | phenotypically active (WPMY1-ACTB-RAB5A) 0 | phenotypically active (WPMY1-CANX-COX4) 0 | phenotypically active (WPMY1-TUBA1B-RELA) 0
9 µM: lowest phenotypically active concentration (WPMY1-GM130-SQSTM1 [4])
active: phenotypically active (WPMY1-GM130-SQSTM1 [2]) 1 | phenotypically active (WPMY1-TP53BP1-CLTA) 1

CNC(=O)c1c(-c2ccc(F)cc2)oc2cc(N(CCO)S(C)(=O)=O)c(C3CC3)cc12 [nesbuvir]
inactive: phenotypically active (A549-CANX-COX4) 0 | phenotypically active (A549-TP53BP1-CLTA) 0 | phenotypically active (HepG2-ACTB-RAB5A) 0 | phenotypically active (HepG2-CANX-COX4) 0 | phenotypically active (HepG2-GM130-SQSTM1) 0 | phenotypically active (HepG2-TP53BP1-CLTA) 0 | phenotypically active (HepG2-TUBA1B-RELA [1]) 0 | phenotypically active (WPMY1-ACTB-RAB5A) 0 | phenotypically active (WPMY1-CANX-COX4) 0 | phenotypically active (WPMY1-GM130-SQSTM1 [2]) 0 | phenotypically active (WPMY1-TP53BP1-CLTA) 0 | phenotypically active (WPMY1-TUBA1B-RELA) 0

Cc1ccc(C(=O)c2cc(O)c(O)c([N+](=O)[O-])c2)cc1 [tolcapone]
inactive: phenotypically active (A549-CANX-COX4) 0 | phenotypically active (A549-TP53BP1-CLTA) 0 | phenotypically active (HepG2-ACTB-RAB5A) 0 | phenotypically active (HepG2-CANX-COX4) 0 | phenotypically active (HepG2-GM130-SQSTM1) 0 | phenotypically active (HepG2-TP53BP1-CLTA) 0 | phenotypically active (HepG2-TUBA1B-RELA [1]) 0 | phenotypically active (WPMY1-ACTB-RAB5A) 0 | phenotypically active (WPMY1-CANX-COX4) 0 | phenotypically active (WPMY1-GM130-SQSTM1 [2]) 0 | phenotypically active (WPMY1-TP53BP1-CLTA) 0 | phenotypically active (WPMY1-TUBA1B-RELA) 0

Fc1ccc(Cl)cc1-c1nc(Nc2ccncc2)c2nccnc2n1
active: phenotypically active (WPMY1-TP53BP1-CLTA) 1
inactive: phenotypically active (A549-ACTB-RAB5A) 0 | phenotypically active (A549-CANX-COX4) 0 | phenotypically active (A549-GM130-SQSTM1) 0 | phenotypically active (A549-TP53BP1-CLTA) 0 | phenotypically active (A549-TUBA1B-RELA) 0 | phenotypically active (HepG2-ACTB-RAB5A) 0 | phenotypically active (HepG2-CANX-COX4) 0 | phenotypically active (HepG2-GM130-SQSTM1) 0 | phenotypically active (HepG2-TP53BP1-CLTA) 0 | phenotypically active (HepG2-TUBA1B-RELA [1]) 0 | phenotypically active (WPMY1-ACTB-RAB5A) 0 | phenotypically active (WPMY1-CANX-COX4) 0 | phenotypically active (WPMY1-GM130-SQSTM1 [2]) 0 | phenotypically active (WPMY1-TUBA1B-RELA) 0

C[C@@H](Oc1cc(-c2cnn(C3CCNCC3)c2)cnc1N)c1c(Cl)ccc(F)c1Cl [Crizotinib]
active: phenotypically active (A549-CANX-COX4) 1 | phenotypically active (A549-GM130-SQSTM1) 1 | phenotypically active (A549-TP53BP1-CLTA) 1 | phenotypically active (HepG2-ACTB-RAB5A) 1 | phenotypically active (HepG2-CANX-COX4) 1 | phenotypically active (HepG2-TP53BP1-CLTA) 1 | phenotypically active (HepG2-TUBA1B-RELA [1]) 1 | phenotypically active (WPMY1-ACTB-RAB5A) 1 | phenotypically active (WPMY1-CANX-COX4) 1 | phenotypically active (WPMY1-GM130-SQSTM1 [2]) 1 | phenotypically active (WPMY1-TP53BP1-CLTA) 1 | phenotypically active (WPMY1-TUBA1B-RELA) 1

C[C@H](CS)C(=O)N1CCC[C@H]1C(=O)O [captopril]
inactive: phenotypically active (A549-ACTB-RAB5A) 0 | phenotypically active (A549-CANX-COX4) 0 | phenotypically active (A549-GM130-SQSTM1) 0 | phenotypically active (A549-TUBA1B-RELA) 0 | phenotypically active (HepG2-ACTB-RAB5A) 0 | phenotypically active (HepG2-CANX-COX4) 0 | phenotypically active (HepG2-GM130-SQSTM1) 0 | phenotypically active (HepG2-TUBA1B-RELA [1]) 0 | phenotypically active (WPMY1-ACTB-RAB5A) 0 | phenotypically active (WPMY1-CANX-COX4) 0 | phenotypically active (WPMY1-GM130-SQSTM1 [2]) 0 | phenotypically active (WPMY1-TUBA1B-RELA) 0

C=C[C@H]1CN2CC[C@H]1C[C@H]2[C@H](O)c1ccnc2ccc(OC)cc12 [Quinine dihydrochloride]
inactive: phenotypically active (A549-CANX-COX4) 0 | phenotypically active (A549-TUBA1B-RELA) 0 | phenotypically active (HepG2-ACTB-RAB5A) 0 | phenotypically active (HepG2-CANX-COX4) 0 | phenotypically active (HepG2-GM130-SQSTM1) 0 | phenotypically active (HepG2-TUBA1B-RELA [1]) 0 | phenotypically active (WPMY1-ACTB-RAB5A) 0 | phenotypically active (WPMY1-CANX-COX4) 0 | phenotypically active (WPMY1-GM130-SQSTM1 [2]) 0 | phenotypically active (WPMY1-TUBA1B-RELA) 0
active: phenotypically active (A549-ACTB-RAB5A) 1 | phenotypically active (A549-GM130-SQSTM1) 1

CCCCCCCCCCCCc1ccc(S(=O)(=O)Nc2nncs2)cc1
inactive: phenotypically active (A549-CANX-COX4) 0 | phenotypically active (A549-TP53BP1-CLTA) 0 | phenotypically active (HepG2-ACTB-RAB5A) 0 | phenotypically active (HepG2-CANX-COX4) 0 | phenotypically active (HepG2-GM130-SQSTM1) 0 | phenotypically active (HepG2-TP53BP1-CLTA) 0 | phenotypically active (HepG2-TUBA1B-RELA [1]) 0 | phenotypically active (WPMY1-ACTB-RAB5A) 0 | phenotypically active (WPMY1-CANX-COX4) 0 | phenotypically active (WPMY1-GM130-SQSTM1 [2]) 0 | phenotypically active (WPMY1-TP53BP1-CLTA) 0 | phenotypically active (WPMY1-TUBA1B-RELA) 0

CCCCCCCN(CC)CCCC(O)c1ccc(NS(C)(=O)=O)cc1 (stereo not given) [ibutilide]
inactive: phenotypically active (A549-ACTB-RAB5A) 0 | phenotypically active (A549-CANX-COX4) 0 | phenotypically active (A549-GM130-SQSTM1) 0 | phenotypically active (A549-TP53BP1-CLTA) 0 | phenotypically active (A549-TUBA1B-RELA) 0 | phenotypically active (HepG2-ACTB-RAB5A) 0 | phenotypically active (HepG2-CANX-COX4) 0 | phenotypically active (HepG2-GM130-SQSTM1) 0 | phenotypically active (HepG2-TP53BP1-CLTA) 0 | phenotypically active (HepG2-TUBA1B-RELA [1]) 0 | phenotypically active (WPMY1-ACTB-RAB5A) 0 | phenotypically active (WPMY1-CANX-COX4) 0 | phenotypically active (WPMY1-TP53BP1-CLTA) 0 | phenotypically active (WPMY1-TUBA1B-RELA) 0
active: phenotypically active (WPMY1-GM130-SQSTM1 [2]) 1
3 µM: lowest phenotypically active concentration (WPMY1-GM130-SQSTM1 [4])

CC1(C)NC(=O)N(c2ccc([N+](=O)[O-])c(C(F)(F)F)c2)C1=O [nilutamide]
inactive: phenotypically active (A549-CANX-COX4) 0 | phenotypically active (A549-TP53BP1-CLTA) 0 | phenotypically active (HepG2-ACTB-RAB5A) 0 | phenotypically active (HepG2-CANX-COX4) 0 | phenotypically active (HepG2-GM130-SQSTM1) 0 | phenotypically active (HepG2-TP53BP1-CLTA) 0 | phenotypically active (HepG2-TUBA1B-RELA [1]) 0 | phenotypically active (WPMY1-ACTB-RAB5A) 0 | phenotypically active (WPMY1-CANX-COX4) 0 | phenotypically active (WPMY1-GM130-SQSTM1 [2]) 0 | phenotypically active (WPMY1-TP53BP1-CLTA) 0 | phenotypically active (WPMY1-TUBA1B-RELA) 0

C=C[C@H]1C[N@@]2CC[C@H]1C[C@@H]2[C@@H](O)c1ccnc2ccc(OC)cc12 [quinidine]
inactive: phenotypically active (A549-ACTB-RAB5A) 0 | phenotypically active (A549-CANX-COX4) 0 | phenotypically active (A549-GM130-SQSTM1) 0 | phenotypically active (A549-TUBA1B-RELA) 0 | phenotypically active (HepG2-ACTB-RAB5A) 0 | phenotypically active (HepG2-CANX-COX4) 0 | phenotypically active (HepG2-GM130-SQSTM1) 0 | phenotypically active (HepG2-TUBA1B-RELA [1]) 0 | phenotypically active (WPMY1-ACTB-RAB5A) 0 | phenotypically active (WPMY1-CANX-COX4) 0 | phenotypically active (WPMY1-GM130-SQSTM1 [2]) 0 | phenotypically active (WPMY1-TUBA1B-RELA) 0

Nc1nc(N)nc(-c2cc(Cl)ccc2Cl)n1 [Irsogladine maleate]
inactive: phenotypically active (A549-CANX-COX4) 0 | phenotypically active (A549-TP53BP1-CLTA) 0 | phenotypically active (HepG2-ACTB-RAB5A) 0 | phenotypically active (HepG2-CANX-COX4) 0 | phenotypically active (HepG2-GM130-SQSTM1) 0 | phenotypically active (HepG2-TP53BP1-CLTA) 0 | phenotypically active (HepG2-TUBA1B-RELA [1]) 0 | phenotypically active (WPMY1-ACTB-RAB5A) 0 | phenotypically active (WPMY1-CANX-COX4) 0 | phenotypically active (WPMY1-GM130-SQSTM1 [2]) 0 | phenotypically active (WPMY1-TP53BP1-CLTA) 0 | phenotypically active (WPMY1-TUBA1B-RELA) 0
